Results published in PubChem BioAssay AID720555 (National Center for Advancing Translational Sciences (NCATS), 2013).
Where “and” joins values, the source holds several entries; their conditions need not be identical. Equal entries are not always repeated. Records with an inconclusive call do not appear. Entries that show only a call come without a potency. Calls of active or inactive are those of the source. The call rests on the fitted dose curve; in most records, active means well fitted inhibition curve with a large enough effect; inconclusive means small, poorly fitted or top-dose-only effect; inactive means no such curve, though single readings can be large or run the other way.

What follows are compounds tested against RecQ-like DNA helicase BLM (Homo sapiens) (UniProt P54132) (assay: qHTS for Inhibitors of Bloom's syndrome helicase (BLM): Helicase DNA unwinding fluorescent orthogonal confirmatory assay for SAR). Conditions: fluorescence, orthogonal confirmation; series mostly up to 55.6 µM.
Sequence of RecQ-like DNA helicase BLM (Homo sapiens) (P54132 whole entry, looked up): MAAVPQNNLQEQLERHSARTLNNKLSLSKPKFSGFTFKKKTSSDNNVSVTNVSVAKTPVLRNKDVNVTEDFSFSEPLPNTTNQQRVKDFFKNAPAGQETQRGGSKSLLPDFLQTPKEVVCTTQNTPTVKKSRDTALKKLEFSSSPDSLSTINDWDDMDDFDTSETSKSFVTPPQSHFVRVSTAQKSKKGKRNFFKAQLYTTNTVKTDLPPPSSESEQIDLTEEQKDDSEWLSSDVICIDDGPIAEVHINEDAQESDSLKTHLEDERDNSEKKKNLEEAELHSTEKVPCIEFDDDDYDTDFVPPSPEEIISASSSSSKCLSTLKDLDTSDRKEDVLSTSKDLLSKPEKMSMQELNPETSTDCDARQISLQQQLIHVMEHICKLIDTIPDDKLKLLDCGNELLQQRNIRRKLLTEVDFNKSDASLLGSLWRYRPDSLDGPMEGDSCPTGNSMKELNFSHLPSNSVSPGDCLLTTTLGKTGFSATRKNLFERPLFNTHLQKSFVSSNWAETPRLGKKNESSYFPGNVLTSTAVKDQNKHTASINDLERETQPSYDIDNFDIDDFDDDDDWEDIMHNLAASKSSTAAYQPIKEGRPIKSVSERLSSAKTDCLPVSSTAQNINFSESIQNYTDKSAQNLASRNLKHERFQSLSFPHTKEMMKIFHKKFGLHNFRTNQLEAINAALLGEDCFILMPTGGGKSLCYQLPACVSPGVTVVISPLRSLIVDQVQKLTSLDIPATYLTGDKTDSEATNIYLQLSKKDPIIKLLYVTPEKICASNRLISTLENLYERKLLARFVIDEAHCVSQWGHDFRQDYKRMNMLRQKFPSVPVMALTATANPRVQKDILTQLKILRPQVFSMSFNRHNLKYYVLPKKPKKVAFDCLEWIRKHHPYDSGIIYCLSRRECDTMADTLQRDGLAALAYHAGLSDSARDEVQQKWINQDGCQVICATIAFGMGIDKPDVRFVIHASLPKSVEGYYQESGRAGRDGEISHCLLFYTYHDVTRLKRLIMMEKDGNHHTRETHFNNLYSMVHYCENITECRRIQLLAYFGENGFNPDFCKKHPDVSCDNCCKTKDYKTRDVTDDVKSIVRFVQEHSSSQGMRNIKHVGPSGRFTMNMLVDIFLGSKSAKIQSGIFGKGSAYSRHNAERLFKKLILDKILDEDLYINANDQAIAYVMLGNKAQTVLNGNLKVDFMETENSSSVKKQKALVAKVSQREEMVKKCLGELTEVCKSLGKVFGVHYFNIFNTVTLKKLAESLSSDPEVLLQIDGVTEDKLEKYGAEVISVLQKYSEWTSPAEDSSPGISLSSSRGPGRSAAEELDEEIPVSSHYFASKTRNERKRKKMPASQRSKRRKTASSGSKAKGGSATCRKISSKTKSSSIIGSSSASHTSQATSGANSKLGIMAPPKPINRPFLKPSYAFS
Outline: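 Gel-based orthogonal unwinding test: native PAGE separated substrate from single-stranded product of a fluorescent DNA duplex processed by purified BLM (2mM ATP, 50mM NaCl, room temperature). Bands were quantified and normalised against no-enzyme and no-inhibitor wells.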

SMILES | Potency
S=C(Nc1ccc(Cl)c(Cl)c1)Nc1nnc(-c2ccncc2)o1 | inactive
O=C(Nc1ccc2ccccc2c1)Nc1nnc(-c2ccccc2F)s1 | inactive
CCOc1ccc(NC(=O)Nc2ccc(-c3nc4ccccc4[nH]3)cc2)cc1 | inactive
O=c1c(Nc2ccc(Cl)c(Cl)c2)c(Nc2nnc(-c3ccncc3)s2)c1=O | 14.1 µM (active)
O=C(Nc1ccc2ccccc2c1)Nc1nnc(-c2cccnc2)s1 | 10 µM (active)
O=C(Nc1ccc2ccccc2c1)Nc1nnc(-c2ccc(Cl)cc2)s1 | inactive
O=C(NCc1ccc(Cl)c(Cl)c1)Nc1nnc(-c2ccncc2)s1 | 39.8 µM (active)
O=C(Nc1ccc(F)c(C(F)(F)F)c1)Nc1ccc(-c2ccncc2)s1 | inactive
Cc1cc(NC(=O)Nc2nnc(-c3ccncc3)s2)ccc1Cl | 7.94 µM (active)
O=C(Nc1ccc2ccccc2c1)Nc1nnc(Br)s1 | inactive
N#Cc1cc(NC(=O)Nc2nnc(-c3ccncc3)s2)ccc1-c1cn[nH]c1 | 1.58 µM (active) and 7.08 µM (active)
O=C(Cc1nnc(-c2ccncc2)s1)Nc1ccc(F)c(C(F)(F)F)c1 | inactive
O=C(Nc1ccc(Cl)c(Cl)c1)Nc1ncc(-c2ccncc2)s1 | inactive
O=C(Nc1ccc2sccc2c1)Nc1nnc(-c2cccnc2)s1 | 10 µM (active)
O=C(Nc1ccc(-c2nc3ccccc3[nH]2)cc1)Nc1ccc2occc2c1 | inactive
Cc1cc(NC(=O)Nc2cccc(-c3ccncc3)n2)ccc1Cl | 4.47 µM (active) and 3.55 µM (active)
O=C(Nc1cccc(C(=O)O)c1)Nc1nnc(-c2ccncc2)s1 | inactive

SMILES | Potency
O=C(Nc1ccc2c(c1)OCCO2)Nc1nnc(-c2ccncc2)s1 | inactive
O=C(Nc1ccc(Cl)c(Cl)c1)Nc1nnc(-c2ccncc2)o1 | inactive
N/C(=N\c1nnc(-c2ccncc2)s1)Nc1ccc(Cl)c(Cl)c1 | 14.1 µM (active)
O=C(Nc1ccc(Cl)c(Cl)c1)Nc1ccc(-c2ccncc2)s1 | inactive
CN(C(=O)Nc1ccc2ccccc2c1)c1nnc(-c2ccncc2)s1 | inactive
O=C(Nc1ccc2ccccc2c1)Nc1cccc(-c2ccncc2)n1 | 8.91 µM (active)
O=C(Nc1ccc(Cl)c(Cl)c1)Nc1cccc(-c2ccncc2)n1 | 3.98 µM (active)
N#Cc1ccc(NC(=O)Nc2nnc(-c3ccncc3)s2)cc1 | 7.94 µM (active)
CC(C)(C)c1ccc(-c2nnc(NC(=O)Nc3ccc4ccccc4c3)s2)cc1 | inactive
O=C(Nc1ccc(Cl)c(Cl)c1)Nc1nnc(C2CCCCC2)s1 | inactive
N#Cc1ccc(NC(=O)Nc2nnc(-c3ccncc3)s2)c(Cl)c1 | 11.2 µM (active)
O=C(Nc1ccc(Cl)c(C(F)(F)F)c1)Nc1nnc(-c2cccnc2)s1 | 3.16 µM (active)
O=C(Nc1nnc(-c2ccncc2)s1)Nc1ccc(Cl)cc1Cl | 31.6 µM (active)
CCCCCCNC(=O)Nc1nnc(-c2ccncc2)s1 | inactive
O=S(=O)(Cc1ccc(Cl)c(Cl)c1)Nc1nnc(-c2ccncc2)s1 | inactive
O=C(Nc1ccc(Cl)nc1)Nc1nnc(-c2ccncc2)s1 | 6.31 µM (active)
N#Cc1cccc(NC(=O)Nc2nnc(-c3ccncc3)s2)c1 | 8.91 µM (active)
